PubChem BioAssay (Tox21)
Records with an inconclusive call do not appear. Where a call stands in place of a potency, no number is given. Activity calls are given as the source filed them. Calls come from the whole dose curve.

target: 5-hydroxytryptamine receptor 2A (Homo sapiens) (UniProt P28223); experiment: 5-hydroxytryptamine receptor 2A (HTR2A) small molecule antagonists, cell-based qHTS assay (AID 1963586); details: HTR2A-CHO cells, DOI-induced calcium flux, fluorescence; series mostly up to 61.5 µM; note: nearly all actives have a fitted effect of over 45% in size
Sequence (P28223 whole entry, looked up): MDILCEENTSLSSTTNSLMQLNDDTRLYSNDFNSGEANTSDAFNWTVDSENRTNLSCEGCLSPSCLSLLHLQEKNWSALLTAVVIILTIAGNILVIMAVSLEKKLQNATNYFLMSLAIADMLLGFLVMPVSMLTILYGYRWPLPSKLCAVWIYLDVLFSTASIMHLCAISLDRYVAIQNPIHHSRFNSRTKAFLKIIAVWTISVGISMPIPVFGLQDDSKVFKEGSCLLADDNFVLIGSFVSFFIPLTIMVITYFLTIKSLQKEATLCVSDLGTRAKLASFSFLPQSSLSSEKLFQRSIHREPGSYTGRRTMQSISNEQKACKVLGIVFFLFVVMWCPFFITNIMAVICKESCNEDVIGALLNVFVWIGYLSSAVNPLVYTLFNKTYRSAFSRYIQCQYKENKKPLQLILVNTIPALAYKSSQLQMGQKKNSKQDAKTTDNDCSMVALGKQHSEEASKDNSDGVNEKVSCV
In short: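 CHO cells stably expressing human HTR2A were plated for 18 h at 37 C, then loaded with calcium dye for 1 h. Compounds were preincubated 5 min at room temperature before DOI (4 nM solution) was added. Kinetic fluorescence was read for 3 min.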

Structure (SMILES) | Potency
CSc1ccc(C=O)cc1 | inactive
OCCC1CCCCN1 (stereo not drawn) | inactive
OCCCCCCCCCCCCBr | inactive
C/C=C/C=N/NC(=O)c1ccncc1 | inactive
COc1ccc2cc1Oc1ccc(cc1)C[C@H]1c3c(cc4c(c3Oc3cc5c(cc3OC)CCN(C)[C@@H]5C2)OCO4)CCN1C | inactive
Cc1ncc([N+](=O)[O-])n1CC(O)CCl (stereo not drawn) | inactive
Cc1c(N)cccc1N | inactive
NNC(=O)OCc1ccccc1 | inactive
C[C@@H]1C[C@H]2[C@@H]3C[C@H](F)C4=CC(=O)C=C[C@]4(C)[C@@]3(F)[C@@H](O)C[C@]2(C)[C@@]1(O)C(=O)CO | inactive

target: 5-hydroxytryptamine receptor 2A (Homo sapiens) (UniProt P28223); experiment: 5-hydroxytryptamine receptor 2A (HTR2A) small molecule agonists, cell-based qHTS assay (AID 1963587); details: HTR2A-CHO cells, calcium flux fluorescence, agonist mode; series mostly up to 76.8 µM; note: nearly all actives have a fitted effect of over 30% in size; note: potency is the fitted concentration of half-maximal effect
In short: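 HTR2A-CHO cells, plated 18 h at 37 C/5% CO2, dye-loaded 1 h at 37 C; compounds in DMSO added by pin tool (agonist mode). Intracellular calcium flux read as kinetic fluorescence on FDSS over 2 min at 1 s intervals.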

Structure (SMILES) | Potency | activation
CC(=O)OC1C2(C)CCC(C2)C1(C)C (stereo not drawn) | inactive | –
COP(=O)(OC)OC(c1ccc(Cl)cc1)P(=O)(OC)OC (stereo not drawn) | inactive | –
CCC(Cl)CC(Cl)C(Cl)C(Cl)C(Cl)C(C)Cl (stereo not drawn) | – | -1.32% [at 15.9 µM] (inactive)
O=C(O)c1ccc(S(=O)(=O)O)cc1C(=O)O | inactive | –
CCCOC(=O)CCCCC(=O)OCCC | inactive | –
CCCCCCC[N+](CC)(CC)CCCCc1ccc(Cl)cc1 | inactive | –
O=C1CCCCCCCCCCCC(=O)OCCO1 | 5.49 µM (active) | –
CCCCCCCCCCl | inactive | –
CC(C)CCCCCCOC(=O)C1CCCCC1C(=O)OCCCCCCC(C)C (stereo not drawn) | inactive | –
O=S(=O)(O)c1cc(O)c2ccc(Nc3ccccc3)cc2c1 | inactive | –
N#CCCN(CCO)CCO | inactive | –
CC(C)O.CC(C)O.CCOC(=O)/C=C(\C)O.CCOC(=O)/C=C(\C)O.[Ti] | inactive | –
Cn1cc(C(=O)[C@@H]2CCc3nc[nH]c3C2)c2ccccc21 | inactive | –
CC1=C(O)C(=O)CO1 | inactive | –
O=C(OCC(COC(=O)c1cccnc1)(COC(=O)c1cccnc1)COC(=O)c1cccnc1)c1cccnc1 | inactive | –
NC(=O)N(O)[C@@H]1COc2cc(OCc3ccccc3)ccc21 | inactive | –
CN1C(CSCC(F)(F)F)Nc2cc(Cl)c(S(N)(=O)=O)cc2S1(=O)=O (stereo not drawn) | inactive | –

Structure (SMILES) | Potency | activation
Nc1ccc2cc(S(=O)(=O)O)cc(O)c2c1N=Nc1ccccc1C(F)(F)F | inactive | –
CCCCOCCOCCOCc1cc2c(cc1CCC)OCO2 | inactive | –
CCCC(=O)O[C@]1(C(=O)COC(=O)CC)CC[C@H]2[C@@H]3CCC4=CC(=O)CC[C@]4(C)[C@H]3[C@@H](O)C[C@@]21C | – | 1.9% [at 15.9 µM] (inactive)
CCN1C=CN(C)C1C (stereo not drawn) | inactive | –
CC1CCC(=O)C1=O (stereo not drawn) | inactive | –
COc1ccc(CCN(C)CCCN2CCc3cc(OC)c(OC)cc3CC2=O)cc1OC | inactive | –
CSc1ccc(C=O)cc1 | inactive | –
OCCC1CCCCN1 (stereo not drawn) | inactive | –
C=C(C)C(=O)OCCOc1ccccc1 | inactive | –
OCCCCCCCCCCCCBr | inactive | –
C/C=C/C=N/NC(=O)c1ccncc1 | inactive | –
Cc1cc(O)c2c(O)c3c(O)cccc3cc2c1 | inactive | –
Cc1ncc([N+](=O)[O-])n1CC(O)CCl (stereo not drawn) | inactive | –
Cc1c(N)cccc1N | inactive | –
Oc1cccc(Nc2ccccc2)c1 | inactive | –
NNC(=O)OCc1ccccc1 | inactive | –
C[C@@H]1C[C@H]2[C@@H]3C[C@H](F)C4=CC(=O)C=C[C@]4(C)[C@@]3(F)[C@@H](O)C[C@]2(C)[C@@]1(O)C(=O)CO | inactive | –
